Shown are actives, neighbours in structure and some others; about 6.9% of the full set was active somewhere.
GRIN3A LBD mod: modulates the human NR3A ligand-binding domain. NR3A LBD differential scanning fluorimetry, Tm shift; 0% = protein alone, 100% = glycine-bound protein. AID 1259313. hit rate 2.5% among 340,000. Tm shift relative to glycine control, % at 25 µM;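 active means melting temperature shift of at least 10% of the positive control shift, at one fixed dose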
SKKanGAS inh: SKKanGAS growth inhibition. S. pyogenes SKKanGAS, kanamycin growth, BacTiter-Glo, 6 h. inhibition, % at 7.5 µM. hit rate 1.3% among 300,000. AID 1662;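 active means mean replicate score, as percent of positive control median, at least 50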;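 further: strain carries kanamycin resistance gene driven by streptokinase promoter and grows in 40 µg/ml kanamycin; loss of luminescence reflects streptokinase promoter inhibition or plain growth inhibition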
Beta cell apopt: blocks beta cell apoptosis. INS-1E cytokine-induced death, ATP luminescence, 48 h; percent of positive-control rescue, neutral wells zero. hit rate 0.8% among 300,000. protection from apoptosis, % (concentration not given with the values);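 active means Every replicate reaches about 75%, or at least half do and their mean reaches it too, limit read from the data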;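 further: higher means more ATP so stronger rescue from cytokine killing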
Mdm2-MdmX inh: disrupts the human Mdm2-MdmX interaction; inhibition, % at 8 µM; hit rate 3% among 330,000; SaOS-2 split-luciferase Mdm2/MdmX complementation, luminescence;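 active means inhibition of at least 50% at 8 µM in the primary screen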
MPTP block: permeability transition pore inhibition | isolated mouse mitochondria, Ca2+ swelling absorbance, 30 min | inhibition, % at 10 µM | hit rate 1.4% among 360,000 | AID 602449;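 active means inhibition of 50% or more, scaled per plate between neutral and stimulator controls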
CSC inhib: cancer stem cell inhibition; cancer stem cell-like cells viability, luminescence; inhibition, % at 7.5 µM; hit rate 1.1% among 300,000; AID 2717; in the data active means inhibition above about 75%; tested in HMLE shEcad cells
MPTP counter: Rhodamine 123 counter-screen of mitochondrial pore hits | shares compounds with MPTP block | isolated mitochondria, membrane potential, Rhodamine 123 fluorescence | inhibition, % at 10 µM | hit rate 78% among 5,000; in the data active means inhibition above about 22%
MPTP swell DR: dose response confirmation of mitochondrial permeability transition pore inhibitors; IC50, µM; shares compounds with MPTP block; isolated mitochondria swelling, absorbance; AID 651561; hit rate 58% among 780; in the data active means IC50 below about 20 µM
MPTP cs DR: counter-screen for mitochondrial permeability transition pore inhibitors, dose response. shares compounds with MPTP block. isolated mitochondria counterscreen, fluorescence read-out. IC50, µM. hit rate 49% among 780; in the data active means IC50 below about 80 µM
Hits are given with their value; - = inactive; ? = inconclusive; . = not tested or not shown.

SMILES	GRIN3A LBD mod	SKKanGAS inh	Beta cell apopt	Mdm2-MdmX inh	MPTP block	CSC inhib	MPTP counter	others
CC1CCN(C(=S)NC(=O)c2cccc([N+](=O)[O-])c2)CC1	-	-	-	-	-	-	.
O=C(Nc1cccc([N+](=O)[O-])c1)Nc1cccs1	19	-	-	-	89	-	85
O=C(Nc1nnc(CC2=CCCCC2)s1)c1cccs1	-	-	-	-	-	-	.
COc1ccc(-c2ccc3c(c2)S(=O)(=O)c2cccc(C(=O)NCc4ccccc4Cl)c2C3=O)cc1OC	-	.	-	-	-	-	.
Cc1ccc(NC(=O)Nc2cccc(C)n2)cc1	-	-	-	-	-	-	.
OC(CNCC1CCCO1)Cn1c2ccccc2c2ccccc21 (centres undefined)	-	-	-	-	73.5	-	-	MPTP swell DR=10.3;MPTP cs DR=-
COc1ccc(Nc2nc(Cl)nc(NCc3ccco3)n2)c(OC)c1	-	-	-	-	-	-	.
O=C(CSc1ncc(-c2ccc(F)cc2)n1Cc1ccco1)Nc1ccc2c(c1)OCO2	-	-	-	-	85	-	62
O=C(CCC(=O)c1ccccc1)Nc1ccccc1OC(F)F	-	-	-	-	-	-	.
CCOC(=O)c1cnc(-n2nc(C)cc2C)nc1N(CC)CC	-	?	-	-	-	-	.
CC1=NN(c2ccc([N+](=O)[O-])cc2)C(=O)/C1=C\N(C)C	-	55.7	-	-	99.4	-	-
COc1cc(C(C(=O)NC(C)(C)C)N(Cc2ccccc2)C(=O)c2cnccn2)cc(OC)c1OC (centres undefined)	-	-	-	-	-	-	.
CCCCCCCCCC(=O)NNC(=O)c1c(O)c2ccccc2n(CC)c1=O	-	-	-	-	-	-	.
Cn1c2c(c3ccccc31)CCN1CCC[C@]21c1ccccc1	-	-	.	-	-	.	.
CN1C(=CC=C2C=C(I)C(=O)C(I)=C2)C(C)(C)c2ccccc21	-	.	.	.	66.6	.	-
O=C(Nc1cc(Oc2ccc(Cl)cc2)cc([N+](=O)[O-])c1)c1ccco1	22	-	-	-	91	-	74
CN1CCN(c2ccc(Cl)cc2NC(=O)CCN2C(=O)c3ccccc3C2=O)CC1	-	-	-	-	-	-	.
Cc1cccc(OCC(=O)Nc2nc3ccc([N+](=O)[O-])cc3s2)c1C	-	-	-	-	69	-	83
O=C(Nc1ccc(Cl)cc1)Nc1ccc(N2CCOCC2)cc1	11.0	-	-	-	69.2	-	57.3
C#CCOCCOCCOCCNc1nc(N2CCN(C(=O)[C@H](CC(N)=O)n3cc([C@@H](N)C(C)C)nn3)CC2)nc(N2CCN(C(=O)[C@H](CC(N)=O)n3cc([C@@H](N)C(C)C)nn3)CC2)n1	-	.	-	-	-	-	.
COc1ccc(NS(=O)(=O)c2cccc(NC(=O)c3ccc(Cl)nc3)c2)cc1	-	-	107.0	-	100.1	-	94.2
NCC(c1ccccc1Cl)c1c[nH]c2ccccc12 (centres undefined)	-	-	-	-	-	-	.
Cc1[nH]c2ccccc2c1C1=CC(=O)C=CC1=O	-	.	.	.	52	.	-
Cc1cccc(/C=N/c2sc3c(c2C(=O)OC(C)(C)C)CCN(C)C3)c1O	-	-	-	-	56.4	-	-	MPTP swell DR=8.87;MPTP cs DR=67.1
CCCCC(=O)Nc1cccc(-c2csc(-c3ccccc3)n2)c1	-	-	-	-	57.2	-	58.0
SMILES	GRIN3A LBD mod	SKKanGAS inh	Beta cell apopt	Mdm2-MdmX inh	MPTP block	CSC inhib	MPTP counter	others
Cc1cc(C(C)(C)C)ccc1OCCOCCN1CCCC1	-	-	-	-	54	-	-	MPTP swell DR=12;MPTP cs DR=24
CC(=O)N1CCN(S(=O)(=O)c2cccc(C(=O)OCc3ccc(C(C)(C)C)cc3)c2)CC1	-	.	.	-	89.5	.	90.5
COc1ccc2c(-c3ccccc3)cc(=O)[nH]c2c1	-	-	-	-	-	-	.
C=CCS/C(N)=N\N=C\c1cc(Br)cc([N+](=O)[O-])c1O	-	-	-	-	52.9	-	50.6
CCOC(=O)c1nc(Nc2ccccc2)c2ccccc2n1	-	-	-	-	-	-	.
O=C(COc1ccccc1)NC(NC(=S)Nc1ccccc1O)C(Cl)(Cl)Cl (centres undefined)	-	-	-	-	72.6	-	74.3

Assay outcomes from PubChem.
